Laboratory results taken from PubChem BioAssay AID504692 (The Scripps Research Institute Molecular Screening Center, 2011).
About 2,000 (0.59%) of roughly 340,000 compounds were called active. This is one part of a sample in which actives are shown more often than they occur. Unmarked numbers belong to inactive results. Cut-off read from the data, not from the text of the source: active = activation mostly above about 9.5% (no sharp cut-off); inactive = mostly below about 7.6%.

Each compound was assayed against 5-hydroxytryptamine receptor 5A (Homo sapiens) (UniProt P47898) (assay: HTR5A agonists in luminescence cell assay, primary screen, counter-screen for OPRM1-OPRD1 heterodimer agonist project, full-deck HTS (AID 504692;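 note: 0% = cells with vehicle only and 100% = reference agonist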)). Settings: cell-based, at 9.3 µM, stronger effect = higher value.
Sequence of 5-hydroxytryptamine receptor 5A (Homo sapiens) (P47898 whole entry, looked up): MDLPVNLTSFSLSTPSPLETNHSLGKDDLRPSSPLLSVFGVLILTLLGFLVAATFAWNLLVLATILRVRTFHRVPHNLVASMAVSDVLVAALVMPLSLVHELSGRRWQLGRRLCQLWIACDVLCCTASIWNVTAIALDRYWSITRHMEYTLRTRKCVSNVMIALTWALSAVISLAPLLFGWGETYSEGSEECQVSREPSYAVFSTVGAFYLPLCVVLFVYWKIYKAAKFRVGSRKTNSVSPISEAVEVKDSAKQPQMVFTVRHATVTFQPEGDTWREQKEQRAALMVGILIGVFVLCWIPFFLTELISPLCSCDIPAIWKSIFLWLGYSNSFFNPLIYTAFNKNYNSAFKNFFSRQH
In the case of `O=C(CSc1ccccc1)Nc1cccc(S(=O)(=O)N2CCCCC2)c1`, the activation is reported as -8.72%. In the case of `C[C@H]1[C@H]2c3nc4ccccc4n3C[C@H]1ON2C1CCCCC1`, the activation is reported as 1.56%. For `Cc1nn(CC(=O)NCc2ccccn2)c(C)c1[N+](=O)[O-]`, the activation was -1.81%. `CCN(CC(=O)Nc1cccc(S(=O)(=O)N2CCCCC2)c1)Cc1ccccc1` was tested, and the activation was 15.5% (active). For `COc1cccc(OCc2nnc3n2N=C(c2ccccc2)C(CC(=O)O)S3)c1` (centres undefined), the activation was 1.48%. For `CCc1ccc(NC(=O)CN2C(=O)CSC2=O)cc1`, the activation was 13.7% (active). `CCc1ccccc1N1C(=O)C2C3CC(=O)C(c4ccccc43)C2C1=O` (centres undefined) was tested, and the activation was 10.2% (active). With `CCOC(=O)c1c(-c2ccc(-c3ccccc3)cc2)csc1NC(=O)CCC(=O)O` the activation was 9.5% (active). In the case of `CCCOc1ccc(C(=O)CCC(=O)OC(C)C(=O)Nc2ccc(NC(C)=O)cc2)cc1` (centres undefined), the activation is reported as 2.99%. `COc1ccc(C(=O)NC2=NCCS2)c(OC)c1` gave an activation of 4.66%. `COc1cc2ccccc2cc1C(=O)N(CCN(C)C)c1nc2c(F)cccc2s1` was tested, and the activation was 0.73%. Compound `Cc1cc(-c2ccc(C)c(S(=O)(=O)NCCCN(Cc3ccccc3)C(C)C)c2)on1` has an activation of -3.67%. Compound `Cc1cc(C)c(S(=O)(=O)NCC(c2ccc3c(c2)OCO3)N2CCOCC2)c(C)c1` (centres undefined) has an activation of -4.07%. `COCCCn1c(-c2cccs2)nc2nc3ccccc3nc21` showed an activation of -0.51%. `O=C(CCC(=O)c1cccs1)Nc1nc2ccccc2s1` showed an activation of 6.03%. For `OCC1(CO)CC2(C1)CC(CO)(CO)C2`, the activation was -2.41%. `O=C(COc1ccccc1Cl)Nn1cnnc1` was tested, and the activation was 0.57%. In the case of `CCCN(CC1CC1)C(=S)NC(=O)c1ccccc1Br`, the activation is reported as -3.6%. In the case of `CNC(=O)c1c(NC(NC(=O)c2ccco2)C(=O)c2ccc(Cl)cc2)sc2c1CCCC2` (centres undefined), the activation is reported as -4.03%. Work on `COc1cccc(OCC(O)CNC(=O)c2oc3c(C)c(C)ccc3c2C)c1` (centres undefined) yielded an activation of 0.14%. For `CC(NC(=O)c1cc(-c2ccccc2)on1)c1ccccc1` (centres undefined), the activation was 18.9% (active). With `Cc1nn(Cc2ccc(Cl)cc2)c(Cl)c1/C=N/NC(=O)c1cccnc1` the activation was 4.12%. For `Cc1ccc2nc(-c3ccc(SCC(=O)Nc4cc(C)on4)nc3)[nH]c2c1`, the activation was -0.96%. Compound `CCC(C)C(N=C1NS(=O)(=O)c2ccccc21)C(=O)N1CCC(C)CC1` (centres undefined) has an activation of -4.84%.
